Residues, ends and D or L forms follow the SMILES beside them. *: point of attachment. Octanoyl = CCCCCCCC(=O)*

This test deals with HepG2. Description: GSK_TCMDC: Percent inhibition of human HepG2 cell line. Test compounds present at 10uM. The class given is functional.
Regarding `O=S(=O)(Nc1cccc(CCN2CCC(N3CCCCC3)CC2)c1)c1ccc(Oc2ccccc2)nc1`, the Inhibition – broadly, the percentage by which the read-out fell short of the control – is reported as 8%.

Compound `Cc1ccccc1Nc1nc(NCc2ccccc2)nc2ccccc12` registered an Inhibition of 39%. In the case of `Br.CCCOc1ccc(OCCCON2C(=N)N=C(N)NC2(C)C)cc1` it was 59%; in that of `O=C(Nc1ccc(OC2CCN(Cc3ccsc3)CC2)c(Cl)c1)c1ccc(F)cc1.O=C(O)C(F)(F)F`, 31%. For the compound `CN1CCC(Oc2ccc(CN3CC[C@H](NC(=O)c4ccc(Cl)c(Cl)c4)C3)c3ccccc23)C1.O=C(O)C(F)(F)F` (stereo not given in full), the Inhibition was determined as 52%. On to `CC(=O)N(Cc1ccc(CC(C)NCCc2cccc(Cl)c2)cc1)Cc1ccc(CC(C)NCCc2cccc(Cl)c2)cc1` (stereo not given), for which the Inhibition is recorded as 98%. Next, `Cl.Oc1ccc2c(CNCCc3ccccc3)c(O)ccc2c1CNCCc1ccccc1`: 24%; `C=CCOc1ccc(-c2c(C)[nH]c(C)c(Br)c2=O)cc1`: 5%. Turning to `CCOc1ccc2[nH]c(C)cc(=NN=Cc3ccc(Cl)cc3)c2c1`, the Inhibition came to 0%.

Turning to `Cc1ccc([N+](=O)[O-])cc1NC(=O)N(CC(O)c1ccccc1)C1CCCCC1` (stereo not given), the Inhibition is reported as 11%. `COc1ccc(CNC(=O)Nc2cc3cc(-c4ccc(CN5CCCC5)cc4)ccc3n3c(C)nnc23)cc1` yielded an Inhibition of 100%. `O=C(/C=C/c1ccc(C(F)(F)F)cc1)N1CCc2cc3nccc(N4CCN5CCC[C@H]5C4)c3cc21` showed an Inhibition of 0%. In the case of `CS(=O)(=O)c1ccc(CCNCc2ccc(-c3ccc(CN(C(=O)C4CC(=O)c5ccccc54)C4CCN(Cc5ccccc5)CC4)cc3)nc2)cc1.O=C(O)C(F)(F)F` (stereo not given), the Inhibition stood at 9%.

`COc1ccc(-c2cccc(NC(=O)c3ccc(C#N)cc3)c2)cc1CNC(C)C.O=C(O)C(F)(F)F` yielded an Inhibition of 25%. In turn, `CN(C)C(=O)C(CC(=O)NCc1ccccc1Cl)N(C)C.CN(C)C(=O)CC(C(=O)NCc1ccccc1Cl)N(C)C.O` (stereo not given) came in with an Inhibition of 7%.

On to `Cc1cccc(CNc2nc(C)cc(NCCC(=O)NCCOc3ccccc3)n2)c1.O=C(O)C(F)(F)F`, for which the Inhibition was found to be 18%.

Compound `O=C(Nc1ccc(OC2CCN(Cc3ccccc3)C2)c(Cl)c1)c1ccc(F)cc1.O=C(O)C(F)(F)F` (stereo not given) yielded an Inhibition of 7%. In turn, `CCc1cn2c3c(cc(C(=O)N[C@@H](Cc4ccccc4)[C@H](O)CNC4CCC4)cc13)N(C)S(=O)(=O)CC2` returned an Inhibition of 0%. Compound `Cc1ccc(O)cc1Nc1ccnc2ccc(C(C)(C)C)cc12` yielded an Inhibition of 6%. The compound `Cn1cncc1C(=O)Nc1cccc(-c2ccc(-c3nc4cc(F)ccc4[nH]3)s2)c1` returned an Inhibition of 0%. For the compound `O=C(O)C(F)(F)F.O=S(=O)(NCCN1CCCC1)c1ccc(-c2cccc(CNC3Cc4ccccc4C3)c2)cc1`, the Inhibition is recorded as 55%. The compound `CCCCCCCC(=O)N[C@@H](Cc1ccccc1)C(=O)N[C@H](C(=O)O)C(C)C` (Octanoyl-Phe-Val-OH) displayed an Inhibition of 0%.

For the compound `O=S(=O)(c1c(Cl)cc(Cl)cc1Cl)N1CCCCC(c2ccc(Cl)cc2)=N1`, the Inhibition is 11%. Turning to `CC(C)Cn1cc(C2CCN(CCN3CCC(CNC(=O)c4ccc(NC(=O)c5ccc(Cl)cc5)cc4)CC3)CC2)c2ccccc21`, the Inhibition turned out to be 28%. In turn, `CCOc1ccc(C(=O)Nc2cc(Br)c3c(c2)CNCC3)cc1C(F)(F)F.Cl` returned an Inhibition of 15%. The compound `Cn1cncc1C(=O)Nc1ccc(-c2ccc(-c3nc4cc(C(F)(F)F)ccc4[nH]3)cc2)cc1` displayed an Inhibition of 24%. `Brc1cc(CNCCCNc2nc3ccccc3[nH]2)sc1Br.Cl` displayed an Inhibition of 10%.

In the case of `CC(C)(C)c1ccc(CN2CCC(CNC(=O)c3cc(-c4ccccc4C(F)(F)F)cs3)C2)cc1.O=C(O)C(F)(F)F` (stereo not given), the Inhibition turned out to be 61%.

Compound `CN1CCC(C(=O)N(Cc2ccc(-c3ccc(CNCCc4ccc(S(C)(=O)=O)cc4)cn3)cc2)C2CCN(Cc3ccccc3)CC2)CC1.O=C(O)C(F)(F)F` registered an Inhibition of 11%. As for `CCCC(C)Nc1nc(C)cc(N[C@@H](CC(C)C)C(=O)Nc2ccc(OC)cc2)n1.O=C(O)C(F)(F)F` (stereo not given in full), the Inhibition was 18%. The compound `CN1CC(c2ccccc2)c2cc(O)c(CN3CCCCC3)cc2CC1Cc1ccccc1.Cl` (stereo not given) yielded an Inhibition of 0%. As to `Oc1c(C(Nc2ccccn2)c2ccc(Cl)cc2Cl)ccc2cccnc12` (stereo not given), the Inhibition was 42%. Next, `COc1ccc2nccc([C@@H](O)CN3CCC(NCc4cc5c(F)ccc(F)c5[nH]4)CC3)c2n1.CS(=O)(=O)O`: 22%; `N=C(N)NN=CC(=O)Nc1ccc(Br)cc1.O=S(=O)(O)O`: 5%. Regarding `N#Cc1ccc2[nH]cc(CN3CCC4(CC3)CN(CCNCc3ccccc3)C(=O)CO4)c2c1.O=C(O)C(F)(F)F`, the Inhibition is 0%.
